This is a sample that favours compounds with a hit; in the whole collection about 3.5% have one here.
BoNT F protease = BoNT/F light chain protease inhibitors, primary screen, biochemical, flow cytometry, MLPCN library; Botulinum neurotoxin type F light chain protease (Clostridium botulinum); Multiplex microsphere protease cleavage assay; inhibition, % at 10 µM; actives 0.22% (n = 360,000); AID 588497, 2011; in the data active = inhibition above about 35%, passing the limit was not always enough; inconclusive = no clear call, values can overlap the other calls; note: plate controls were buffer without enzyme for full effect and enzyme alone for no effect
Anthrax LF prot = Bacillus anthracis LF protease inhibitors, primary screen, biochemical, multiplex microsphere, MLPCN library; Lethal factor (Bacillus anthracis), P15917; multiplex microsphere protease cleavage assay; inhibition, % at 10 µM; actives 0.12% (n = 360,000); note: plate controls were buffer without enzyme for full effect and enzyme alone for no effect
Target sequence (P15917 whole entry, looked up): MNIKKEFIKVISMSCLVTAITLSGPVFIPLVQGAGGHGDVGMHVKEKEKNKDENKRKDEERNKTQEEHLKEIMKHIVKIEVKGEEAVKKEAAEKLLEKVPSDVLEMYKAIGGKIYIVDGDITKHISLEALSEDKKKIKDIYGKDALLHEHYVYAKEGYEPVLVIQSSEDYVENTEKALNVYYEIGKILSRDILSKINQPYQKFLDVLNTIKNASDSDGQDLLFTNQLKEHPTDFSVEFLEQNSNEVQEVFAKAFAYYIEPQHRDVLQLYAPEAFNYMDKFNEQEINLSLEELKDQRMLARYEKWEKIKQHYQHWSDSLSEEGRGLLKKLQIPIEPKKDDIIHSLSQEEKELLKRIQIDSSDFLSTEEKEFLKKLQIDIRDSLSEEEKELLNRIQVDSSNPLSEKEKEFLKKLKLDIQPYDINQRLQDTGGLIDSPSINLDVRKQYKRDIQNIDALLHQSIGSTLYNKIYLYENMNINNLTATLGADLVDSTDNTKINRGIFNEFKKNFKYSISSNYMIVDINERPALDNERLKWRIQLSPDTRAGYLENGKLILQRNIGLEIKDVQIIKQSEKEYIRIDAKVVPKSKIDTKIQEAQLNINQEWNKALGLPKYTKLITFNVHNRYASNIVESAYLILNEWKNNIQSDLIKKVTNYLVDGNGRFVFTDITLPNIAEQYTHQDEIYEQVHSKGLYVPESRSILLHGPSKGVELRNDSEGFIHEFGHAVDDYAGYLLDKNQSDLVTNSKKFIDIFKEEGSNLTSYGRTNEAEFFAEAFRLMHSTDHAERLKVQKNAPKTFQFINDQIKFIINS
BoNT-A LC inh2 = BoNT/A light chain protease inhibitors, primary screen, biochemical, flow cytometry, MLPCN library. multiplex microsphere protease substrate cleavage. inhibition, % at 10 µM. actives 0.17% (n = 360,000). AID 588499, 2011; note: plate controls were buffer without enzyme for full effect and enzyme alone for no effect
Bead autofluor = counter-screen for toxin protease inhibitors: compound fluorescence; compound autofluorescence counterscreen, microsphere flow cytometry; active compounds read high; fluorescence intensity (test concentration not listed); actives 3.1% (n = 360,000); in the data active = fluorescence intensity above about 16000; inconclusive = no clear call, values can overlap the other calls
Active calls of the source: *. Cut-off read from the data, not from the text of the source, unless noted: active = inhibition above about 30%; inconclusive = no clear call, values can overlap the other calls; inactive = below that.

Results for CCN(CC)c1cc(C(F)(F)F)nc(-c2ccccn2)n1 ?
BoNT F protease: 12.4; Anthrax LF prot: 7.4; BoNT-A LC inh2: 1.7; Bead autofluor: 8722

How did O=C(O)c1ccc(NC(=O)c2ccc3c(c2)C(=O)N(c2ccccc2)C3=O)cc1 do in these assays?
BoNT F protease: 37.8*; Anthrax LF prot: 0.2; BoNT-A LC inh2: 0.1; Bead autofluor: 3956

Results for CCOc1ccc2c(c1)n(CO)c(=S)n2CO ?
BoNT F protease: 1.7; Anthrax LF prot: -3.5; BoNT-A LC inh2: inconclusive; Bead autofluor: 22336*

How did CCn1ncc(C2=NOC(C(=O)NCc3ccccc3)C2)c1C (stereo unspecified) do in these assays?
BoNT F protease: -9.6; Anthrax LF prot: -1.1; BoNT-A LC inh2: inconclusive; Bead autofluor: 26555*

Results for COC(=O)[C@]1(C)N[C@H](CN(C)C(=O)C2CCCCC2)[C@@H]2C(=O)N(C)C(=O)[C@@H]21 ?
BoNT F protease: -3.8; Anthrax LF prot: -6.1; BoNT-A LC inh2: -0.5; Bead autofluor: 2992

What do the screens show for `Cc1ccc(OC(C)C(=O)N2CCc3ccccc32)c([N+](=O)[O-])n1` (stereo unspecified)?
BoNT F protease: -4.9; Anthrax LF prot: 3.3; BoNT-A LC inh2: 0.5; Bead autofluor: 2789

Results for CC(C)N(C(=O)COC(=O)c1cc(Cl)cc(Cl)c1N)C(C)C ?
BoNT F protease: -9.2; Anthrax LF prot: -0.6; BoNT-A LC inh2: -6.8; Bead autofluor: 21720*

How did O=C(NCc1ccccc1)NC(=O)c1ccncc1 do in these assays?
BoNT F protease: -0.8; Anthrax LF prot: -3.0; BoNT-A LC inh2: -1.5; Bead autofluor: 20362*

What do the screens show for `Cc1ccc(-c2nc3cc(C)ccc3o2)cc1`?
BoNT F protease: 2.4; Anthrax LF prot: -5.9; BoNT-A LC inh2: 0.5; Bead autofluor: 3240

What do the screens show for `Cc1cccc(C(=O)Nc2ccc(Cl)cc2C(=O)c2ccccc2)c1`?
BoNT F protease: -2.4; Anthrax LF prot: -5.1; BoNT-A LC inh2: inconclusive; Bead autofluor: 20672*

Results for COc1cc(OC)cc(C(=O)Nc2cccc(NC(=O)c3ccccc3)c2)c1 ?
BoNT F protease: 13.1; Anthrax LF prot: 8.4; BoNT-A LC inh2: 3.1; Bead autofluor: 3674

Results for N#C/C(C(=O)Nc1ccc(Cl)cc1)=C(/S)Nc1ccccc1 ?
BoNT F protease: 4.6; Anthrax LF prot: -1.2; BoNT-A LC inh2: 2.5; Bead autofluor: 5367

Results for Cc1ccc(NC(=O)CSc2nnc(-c3ccncc3)n2N)cc1C ?
BoNT F protease: -4.5; Anthrax LF prot: -0.5; BoNT-A LC inh2: -1.4; Bead autofluor: 24163*

How did C[C@H](CO)N1C[C@H](C)[C@@H](CN(C)C(=O)c2ccncc2)OCc2cnnn2CCCC1=O do in these assays?
BoNT F protease: -4.3; Anthrax LF prot: -3.6; BoNT-A LC inh2: 0.2; Bead autofluor: 2941

Results for O=c1cc(CO)[nH]nc1CO ?
BoNT F protease: -0.2; Anthrax LF prot: 2.0; BoNT-A LC inh2: 0.2; Bead autofluor: 3739

What do the screens show for `O=C(CSc1nc2c(c(=O)[nH]1)CCC2)Nc1ccc(F)cc1`?
BoNT F protease: -12.3; Anthrax LF prot: -2.5; BoNT-A LC inh2: -1.4; Bead autofluor: 4196

Results for O=C(Nc1ncc2c(n1)-c1ccccc1OC2)c1ccc(Cl)cc1Cl ?
BoNT F protease: 0.9; Anthrax LF prot: -1.3; BoNT-A LC inh2: 0.7; Bead autofluor: 16392*

What do the screens show for `N#Cc1cc(C#N)c(N2CCN(c3ccccn3)CC2)nc1N`?
BoNT F protease: -1.8; Anthrax LF prot: -5.4; BoNT-A LC inh2: -3.0; Bead autofluor: 23218*

How did CCCCn1nnnc1NCc1ccc(N(CC)CC)cc1 do in these assays?
BoNT F protease: -3.2; Anthrax LF prot: -3.5; BoNT-A LC inh2: -1.7; Bead autofluor: 23951*

Results for Cc1ccc(S(=O)(=O)NC(=O)Nc2ccc(F)cc2)cc1 ?
BoNT F protease: 2.9; Anthrax LF prot: -2.2; BoNT-A LC inh2: 0.4; Bead autofluor: 16339*

What do the screens show for `C[C@@H]1CN([C@H](C)CO)C(=O)CCCn2nncc2CO[C@@H]1CN(C)S(=O)(=O)c1ccc(-n2cccn2)cc1`?
BoNT F protease: -1.7; Anthrax LF prot: -1.3; BoNT-A LC inh2: -0.4; Bead autofluor: 3943

How did O=C1CC(c2ccccc2)n2ncnc2N1 (stereo unspecified) do in these assays?
BoNT F protease: -3.3; Anthrax LF prot: -0.7; BoNT-A LC inh2: inconclusive; Bead autofluor: 21144*

Results for Cc1cccnc1C(NC(=O)C1CCN(CCCOc2ccccc2)CC1)c1ccc(F)cc1 (stereo unspecified) ?
BoNT F protease: 7.7; Anthrax LF prot: -2.7; BoNT-A LC inh2: -0.1; Bead autofluor: 3577

How did FC(F)(F)c1cc(Cl)c2nc(-c3ccco3)c(Cc3ccccc3C(F)(F)F)n2c1 do in these assays?
BoNT F protease: 5.0; Anthrax LF prot: 1.5; BoNT-A LC inh2: 1.5; Bead autofluor: 4958

What do the screens show for `CC(=O)O[C@H]1[C@@H](O)[C@H](O)[C@H](Oc2c(O)c(C)c3c4c2[C@@H](C)CC[C@@H]4[C@@H](C)C[C@@H]3C=C(C)C)O[C@H]1C`?
BoNT F protease: 5.5; Anthrax LF prot: -1.9; BoNT-A LC inh2: -0.4; Bead autofluor: 4922

What do the screens show for `COC(=O)c1sc(=S)n(-c2cc(F)ccc2F)c1N`?
BoNT F protease: -1.8; Anthrax LF prot: -0.2; BoNT-A LC inh2: -1.3; Bead autofluor: 19767*

Results for CCCCn1nnnc1C1(C)CCC(=O)N1C1CC1 (stereo unspecified) ?
BoNT F protease: 0.3; Anthrax LF prot: -2.3; BoNT-A LC inh2: 0.1; Bead autofluor: 5750

Results for CC(=O)c1c(C)[nH]c(C(=O)C(C)Sc2nnc(NC3CC3)s2)c1C (stereo unspecified) ?
BoNT F protease: -12.8; Anthrax LF prot: -2.0; BoNT-A LC inh2: -0.4; Bead autofluor: 4416

How did CCOC(=O)[C@]12CCC=C1N(Cc1ccc(Cl)cc1Cl)C(=O)[C@H](CC(=O)NCc1ccc(C)o1)C2 do in these assays?
BoNT F protease: -1.3; Anthrax LF prot: -10.4; BoNT-A LC inh2: -1.5; Bead autofluor: 4226

Results for Cc1ccc(C(=O)CSc2nnc(-c3cccnc3)n2N)cc1 ?
BoNT F protease: 2.5; Anthrax LF prot: -8.0; BoNT-A LC inh2: 1.1; Bead autofluor: 15409

What do the screens show for `CCCOc1ccc(C(=O)c2nc3c(n2O)CCCC3)cc1`?
BoNT F protease: 0.4; Anthrax LF prot: 2.6; BoNT-A LC inh2: 1.4; Bead autofluor: 22563*

What do the screens show for `O=C(c1cccc(S(=O)(=O)N2CCCC2)c1)N1CCN(c2ccccc2)CC1`?
BoNT F protease: -2.2; Anthrax LF prot: -0.8; BoNT-A LC inh2: -1.5; Bead autofluor: 21121*

What do the screens show for `Cn1c(=O)[nH]c(=O)c2c1nc(N1CCc3ccccc3C1)n2CCSc1nc2ccccc2s1`?
BoNT F protease: -0.9; Anthrax LF prot: -1.8; BoNT-A LC inh2: -0.5; Bead autofluor: 16749*
